Screening data from PubChem BioAssay.
Only some compounds are listed: those with a hit (about 14% of all), similar ones and a draw of the others.
LmPK inh = blocks Leishmania mexicana pyruvate kinase activity | purified LmPK, Kinase-Glo ATP luminescence, 1 h | Potency, µM (doses to about 57.5 µM), without a hit: at the highest dose activity change, negative = inhibition, usual class: inhibitors | 0.37% of 290,000 active | AID 1721 | Q27686; also: potency is read from the fitted curve at half-maximal effect; % is scaled to controls: 0 for no effect and ±100 for the full control effect
Target sequence (Q27686 whole entry, looked up): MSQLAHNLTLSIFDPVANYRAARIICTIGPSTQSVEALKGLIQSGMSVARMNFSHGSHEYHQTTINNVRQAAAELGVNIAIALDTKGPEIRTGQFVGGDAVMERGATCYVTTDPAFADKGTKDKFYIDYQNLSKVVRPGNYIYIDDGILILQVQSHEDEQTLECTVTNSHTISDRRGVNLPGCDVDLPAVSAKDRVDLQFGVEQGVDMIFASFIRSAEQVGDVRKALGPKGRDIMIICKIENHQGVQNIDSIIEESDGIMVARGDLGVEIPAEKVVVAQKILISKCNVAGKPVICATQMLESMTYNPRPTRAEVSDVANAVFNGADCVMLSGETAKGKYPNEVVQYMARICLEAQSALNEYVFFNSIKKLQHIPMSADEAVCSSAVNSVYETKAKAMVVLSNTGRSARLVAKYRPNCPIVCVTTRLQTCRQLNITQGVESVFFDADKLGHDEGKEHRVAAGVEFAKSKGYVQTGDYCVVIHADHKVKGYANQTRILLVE
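Pyruvate kinase activity monitored as ATP production (luciferase luminescence). Conditions: 0.1 nM enzyme, 0.5 mM PEP, 0.1 mM ADP, 1 h, RT; normalized against uninhibited and no-enzyme wells.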
Shiga toxin inh = inhibitors of Shiga toxin in Vero cells; 9.2% of 290,000 active; Vero cells, Shiga toxin protein synthesis inhibition reporter; inhibition, % at 38.7 µM; in the data active = inhibition mostly above about 28%, no sharp cut-off; inactive = mostly below about 43%; also: 0% is about no effect
Cycloheximide cs = affects cycloheximide protein synthesis inhibition readout, counter-screen; cell reporter, cycloheximide protein synthesis inhibition counterscreen; max response, %; 12% of 300,000 active; in the data active = max response mostly above about 13%, no sharp cut-off; inactive = mostly below about 14%; also: read at 38.3 µM for the half of the compounds with a filed dose; 0% is about no effect
FBPA Giardia inh = Giardia lamblia aldolase inhibition | A8B2U2 | purified Giardia FBPA | Potency, µM (highest dose often 59.6 µM), inactives show at the highest dose activity, negative = inhibition, most hits filed as inhibitors | 0.71% of 290,000 active | AID 2451; also: potency is read from the fitted curve at half-maximal effect; % is scaled to controls: 0 for no effect and ±100 for the full control effect; nearly all actives have a fitted effect of over 55% in size
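40 nM FBPA preincubated 10 min at RT with compound (up to 57.5 uM final), then substrate plus GAPDH/TPI/NAD/arsenate coupling and diaphorase/resazurin added. Fluorescence read after 20 min at RT, 525/598 nm.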
NS1 inh = blocks influenza NS1 protein function. 0.4% of 270,000 active. Potency, µM (highest dose often 46.1 µM), for inactives: top-dose activity, positive = more growth; calls by dose curve; also: potency is read from the fitted curve at half-maximal effect; actives are rising curves; nearly all actives have a fitted effect of over 50% in size
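Compounds were scored for reversing the slow growth caused by influenza A NS1 in S. cerevisiae, measured by optical density at 600 nm. Assay medium contained 2% galactose at pH 6.0; NS1-free yeast of the same strain were the positive control.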
* hit, by the source's call; ? = inconclusive; . = no result shown; [ ] = dose if it differs, or a comment. Unless noted, calls follow the shape of the dose curve; as a rule, active = well fitted curve in the direction sought with a large enough effect; inconclusive = small, poorly fitted or top-dose-only effect, or another doubt; inactive = no such curve, though single readings can be large; an effect the other way counts as inactive or inconclusive.

SMILES | LmPK inh | Shiga toxin inh | Cycloheximide cs | FBPA Giardia inh | NS1 inh
O=C(C[C@@H]1C=Cc2ccccc2N1C(=O)c1ccccc1)c1ccccc1 | . | . | . | . | -5%
CC(=O)N1CCC(=NNc2nc3ccccc3s2)CC1 | -12% | 91* | 45* | -10% | .
COc1ccc(NC(=O)Nc2nccs2)cc1 | ? | 85* | 32* | -6% | -3%
CCC(C(=O)N1CCOCC1)n1c2ccccc2c2nc(=O)cc(C)n21 (stereo not given) | -5% | 0 | -8 | . | -6%
CCC(C)C(NC(=O)C1CCC(C)CC1)C(=O)NCCc1ccc(S(N)(=O)=O)cc1 (stereo not given) | 7% | -1 | 1 | 1% | 9%
CCOc1cc(/C=C2\SC(=O)N(c3ccc(O)cc3)C2=O)ccc1O | 1% | 50* | 9.3* | 10% | -3%
O=C(COc1ccc(Cl)cc1)Nc1ccccc1C(=O)NCc1cccnc1 | -6% | 14 | -3 | . | 2%
CS(=O)(=O)N1CCN(c2ccc(NC(=O)c3cccnc3Cl)cc2)CC1 | -1% | 14 | 9 | 0% | 5%
O=C1c2ccccc2NC(c2cccc(Cl)c2)N1N=C1CCCCCC1 (stereo not given) | 5% | 52 | 37* | 3% | -5%
CC(=O)N1Cc2ccccc2CC1C(=O)NCc1ccccc1F (stereo not given) | -5% | -7 | -6 | 10% | 2%
Cc1cc(NC(=O)c2c(F)c(F)c(F)c(F)c2F)no1 | -4% | -14 | 1 | 3% | -2%
CCCCCCc1c(C)c2ccc(OCC(=O)N3CCC[C@H]3C(=O)O)c(C)c2oc1=O | -3% | 0 | -3 | 16% | 25%
Cc1c(C(=S)Nc2ccccc2)cnn1-c1ccc([N+](=O)[O-])cc1 | 7% | -7 | -5 | -6% | -12%
COc1ccc(/C=C/C(=O)C(C)(C)C)cc1OC | 2% | 12 | 16* | -4% | -3%
Cc1cc(NCCN2CCOCC2)c2ccc3ccccc3c2n1 | -4% | 84* | 23* | 1% | -1%
CCOc1cccc(OCCn2cnc3ccccc3c2=O)c1 | 4% | 35* | 13 | 2% | -1%
NS(=O)(=O)c1ccc(NCc2ccccc2OCc2ccccc2F)cc1 | 6% | 11 | 2 | . | 18%
COc1ccc2[nH]c3c(=O)n(CCCC(=O)NC4CCCCC4C)c(=S)[nH]c3c2c1 (stereo not given) | -3% | -5 | -10 | . | 7%
Cc1cc(=O)nc2c3ccccc3n(CC(=O)NC(C)c3ccc4c(c3)OCCO4)n12 (stereo not given) | 3% | 14 | 16 | -8% | 1%
CC(CCc1ccco1)NC(=O)Nc1cccc(F)c1 (stereo not given) | 1% | 16 | 21* | 9% | -8%
O=C(OC1CCc2ccccc2C1=O)c1ccccc1O (stereo not given) | -20% | 90* | 41* | -29% | -12%
COc1ccc(CS(=O)(=O)c2ncn[nH]2)cc1 | 6% | 2 | -4 | ? | 3%
Cc1scc(C(=O)N/N=C/c2ccsc2)c1C | -5% | 52* | 84* | -13% | -8%
Cc1ccc(S(=O)(=O)N/N=C/c2ccc(O)c(O)c2)cc1[N+](=O)[O-] | 0% | 128* | 45* | -28% | -3%
O=C(CCc1nnc(Cc2ccc(-c3ccccc3)cc2)o1)NCCc1cccnc1 | 2% | -5 | -1 | 1% | -9%
SMILES | LmPK inh | Shiga toxin inh | Cycloheximide cs | FBPA Giardia inh | NS1 inh
CCCOc1cccc(/C=N/NC(=O)c2csc(C)c2C)c1 | 13% | 2 | 14 | -4% | 1%
CCN(C(=O)COC(=O)CCS(=O)(=O)c1ccc(C)cc1)C1CCS(=O)(=O)C1 (stereo not given) | -4% | 22 | -4 | . | -6%
S=C(Nc1ccccc1)c1nc2ccccc2s1 | -9% | 83* | 56* | 3% | 2%
NS(=O)(=O)c1ccc(N=Nc2cc3ccccc3c(C(=O)O)c2O)cc1 | . | . | . | . | 8%
Nc1c(C(=O)c2cccs2)oc2ccccc12 | -1% | 99* | 26* | 4% | -88%
O=C(CC12CC3CC(CC(Br)(C3)C1)C2)NC1CCCC1 | 0% | -5 | -2 | 6% | -10%
O=S(=O)(N1CCOCC1)N1CCOCC1 | 0% | -5 | -3 | -1% | 2%
CC(C)=CC(=O)Nc1nnc(C(C)C)s1 | -2% | 53 | 46* | 0% | -11%
CCCC(=O)Nc1nc2ccc3nc(C)sc3c2s1 | 6% | 95* | 40* | 1% | -5%
CC1(C(=O)OCC(=O)Nc2ccccc2Cl)CC1(Cl)Cl (stereo not given) | -18% | 62* | 18* | 6% | -33%
Cc1cc(/C=C(/C#N)c2nc3ccccc3[nH]2)c(C)n1-c1cccc([N+](=O)[O-])c1 | 11% | 37* | 32* | -6% | -10%
CCn1cc(C(=O)NCCCN2CCC(C)CC2)c(=O)c2cc(S(=O)(=O)N3CCOCC3)ccc21 | 0% | -14 | -2 | -5% | 1%
Cc1cc(OCC(O)CN2CCc3ccccc3C2)ccc1Cl (stereo not given) | -5% | -3 | -1 | -23% | -1%
Cc1occc1C(=O)Nc1sccc1C(N)=O | 3% | 35 | 38* | . | -100%
Cc1cccc(NC(=O)c2ccc3c(c2)OCCO3)n1 | ? | 50* | 45* | . | -6%
CCCCC[C@H](O)/C=C/C=C\C/C=C\CCCCCCC(=O)O | . | . | . | -3% | .
Cc1cccc(C(=O)NNC(=O)c2ccc(Br)cc2)c1 | -3% | 19 | 2 | 5% | -4%
CN(C)c1ccc(/C=N/NC(=O)c2ccc(Cl)cc2)cc1 | -1% | 18* | 2 | 7% | -19%
CCOc1ccc(NC(=O)CCNC(=O)N2C[C@H]3C[C@@H](C2)c2cccc(=O)n2C3)cc1 | -2% | -3 | -2 | 1% | -3%
O=C(/C=C/c1ccccc1)Oc1cccc(C(=S)N2CCOCC2)c1 | 4% | -9 | 19 | -16% | .
COc1cc(/C=N/Nc2ccccn2)ccc1O | -2% | 74* | 49* | -3% | 0%
CN1CCc2c(sc3nc(SCC(=O)NCc4ccco4)n(-c4ccccc4)c(=O)c23)C1 | -4% | 48* | 39* | ? | 15%
CC(C)(C)C(=O)NN=C1CCC(c2ccccc2)CC1 (stereo not given) | 6% | 24 | 19* | 2% | ?
CCOc1ccc(NC(=O)Nc2cccnc2)cc1 | 25µM* | 60* | 25* | -5% | -2%
CCOC(=O)N1CCN(C(=O)CSc2nnc(-c3ccccc3OC)o2)CC1 | 2% | 20 | 12 | 3% | -5%
Cc1ccc(NC(=O)C(NCc2ccccn2)c2ccccc2)cc1 (stereo not given) | -1% | 101* | 37* | -6% | .
Cc1cc2nc(-c3ccc(SCC(=O)Nc4ccc(S(=O)(=O)N5CCCC5)cc4)nc3)[nH]c2cc1C | -5% | 81* | 36* | -4% | ?
